# Results: PubChem BioAssay AID2315 (National Center for Advancing Translational Sciences (NCATS), 2010)
# Among all 290,000 compounds or so, about 27,000 (9.3%) were called active. Rule as the data show it: active = inhibition mostly above about 28% (no sharp cut-off); inactive = mostly below about 43%. Only a selection was taken, and actives are over-represented in it overall.
# Test: A qHTS for Small Molecule Inhibitors of Shiga Toxin; also: 0% is about no effect
# Details: Vero cells, Shiga toxin protein synthesis inhibition reporter; at 38.7 µM, stronger effect = higher value
row,SMILES,inhibition
1,Cc1cccc(NC(=O)C(C)SCc2ccccc2)c1 (stereo not drawn),30.2% (inactive)
2,Cc1ccc(NC(=O)CSCC(=O)NC2CCCCC2)cc1,5.95% (inactive)
3,Cc1ccccc1N1CC(c2nc3ccccc3[nH]2)CC1=O (stereo not drawn),-11.9% (inactive)
4,COc1ccc(C(=O)NC(=S)Nc2ccccc2N2CCN(S(C)(=O)=O)CC2)cc1OC,-2.05% (inactive)
5,COc1ccc(CNC(=O)[C@H](Cc2c[nH]c3ccccc23)NC(C)=O)cc1OC,-6.62% (inactive)
6,CCOC(=O)N/N=C/c1cn(Cc2ccccc2Cl)c2ccccc12,20.2% (inactive)
7,CS(=O)(=O)c1ccc(-c2nnn(CC(=O)Nc3ccc4c(c3)OCCO4)n2)cc1,20.6% (inactive)
8,Cc1ccc(-c2noc(C3CCCN(C(=O)c4cccc(Cl)c4)C3)n2)o1 (stereo not drawn),69.1% (active)
9,COc1ccc(/C=N/Nc2ccccc2C(=O)O)cc1,31.8% (active)
10,O=C(Nc1nc2ccc([N+](=O)[O-])cc2s1)c1ccc(S(=O)(=O)N2CCCc3ccccc32)cc1,-9.77% (inactive)
11,COCCCNC(=S)NC(=O)c1ccccc1,50.8% (active)
12,COc1ccc(-c2cc3ccc(OCc4nn[nH]n4)cc3oc2=O)cc1,10.3% (inactive)
13,N/C(Cc1ccc([N+](=O)[O-])cc1)=N\OC(=O)COc1ccc2ccccc2c1,12.2% (inactive)
14,COc1ccc(N(CC(=O)N2CCOCC2)S(=O)(=O)c2ccccc2)cc1Cl,-9.7% (inactive)
15,O=C(CN1C(=O)S/C(=C\c2ccccc2Cl)C1=O)NC1C=CS(=O)(=O)C1 (stereo not drawn),-2.51% (inactive)
16,CCCc1cc(C(=O)Nc2ccc(Cl)cn2)cs1,57.6% (active)
17,CCNC(=O)c1cnn(-c2ccccc2)c1-c1ccccc1,-0.867% (inactive)
18,Oc1c(Br)cccc1/C=N/Nc1c(F)c(F)c(F)c(F)c1F,16% (inactive)
19,COc1cccc(C(=O)NNC(=O)c2ccccc2Br)c1,-5.95% (inactive)
20,Cc1cc(C)cc(C(=O)NCCN2CCOCC2)c1,-7.36% (inactive)
21,COc1ccc(CCN2C(=O)C(C)=C(C)C2=O)cc1OC,17.7% (inactive)
22,COc1cccc(CNS(=O)(=O)c2cc3c(cc2C)n(C)c(=O)c(=O)n3C)c1,-2.17% (inactive)
23,COC(=O)c1ccccc1NC(=O)c1ccc(C#N)cc1,8.5% (inactive)
24,COc1ccc(C(=O)NCCCN2CCOCC2)cc1Br,-13.5% (inactive)

row,SMILES,inhibition
1,COc1ccc(NC(=O)c2ccco2)cc1NC(=O)c1ccc(C#N)cc1F,-2.14% (inactive)
2,Cc1cccc(NC(=O)c2ccc3c(=O)n(CC4CCCO4)c(=S)[nH]c3c2)c1 (stereo not drawn),-1% (inactive)
3,COc1ccc(-c2noc(CCCC(=O)NC3CCCC3)n2)cc1OC,-6.44% (inactive)
4,CCOc1ccc(N(C)Cc2cc(=O)oc3ccc(OC)cc23)cc1,-26.5% (inactive)
5,O=C(NCCO)C(=O)NCC(c1ccc2c(c1)OCO2)N1CCN(c2ccc(F)cc2)CC1 (stereo not drawn),17.7% (inactive)
6,CCOc1ccccc1NS(=O)(=O)c1c[nH]c(C(=O)OC)c1,-3.38% (inactive)
7,Cc1ccc(-c2csc(-c3cc(C)on3)n2)cc1,43% (active)
8,O=C(Nc1cccc(C(=O)N2CCCC2)c1)c1ccccc1,-3.28% (inactive)
9,COc1cc(SC)ccc1C(=O)NCCOc1ccccc1Cl,72.6% (active)
10,Cc1cccc(-n2c(C)nc3cc(C(=O)N4CCC5(CC4)OCCO5)ccc32)c1,13.6% (inactive)
11,O=C(Cc1cccc2ccccc12)NNC(=O)Nc1ccc(Cl)cc1,62.1% (inactive)
12,COc1ccc(C2/C(=C(/O)c3ccc4c(c3)CC(C)O4)C(=O)C(=O)N2Cc2ccncc2)cc1 (stereo not drawn),21.4% (inactive)
13,O=C(COc1ccc2ccc(=O)oc2c1)NCC(O)c1ccccc1 (stereo not drawn),-18.4% (inactive)
14,Cc1ccc(C(=O)Nc2ccc(C)c(S(=O)(=O)N(C)C)c2)s1,64.1% (active)
15,Cc1coc2c1c(C)cc1oc(=O)c(CC(=O)NCC(=O)N[C@H](C(=O)O)C(C)C)c(C)c12,-15% (inactive)
16,Cc1ccc(NS(=O)(=O)c2ccc(-c3ccc(=O)[nH]n3)o2)c(C)c1,-12.5% (inactive)
17,COc1cccc(NC(=O)CCNS(=O)(=O)c2ccc3c(c2)oc(=O)n3C)c1,14.5% (inactive)
18,O=C(CN1CCSCC1)N/N=C/c1ccc(Cl)cc1,29.2% (inactive)
19,COCn1c(COc2ccccc2)nc2ccccc21,13.8% (active)
20,C/C(=N\NC(=O)c1ccc2ccccc2c1)c1cccnc1,43.1% (inactive)
21,CCc1nc(SCC(=O)Nc2ccccc2OC)n[nH]1,-3.11% (inactive)
22,O=C1CN(C(=O)c2cc(F)cc(F)c2)c2ccccc2N1,-2.51% (inactive)
23,COC(=O)Nc1nc2ccc(Sc3ccccc3)cc2[nH]1,76.6% (active)
24,Cc1c(NC(=O)Nc2cccc([N+](=O)[O-])c2)c(=O)n(-c2ccccc2)n1C,-5.21% (inactive)
